The values that follow come from PubChem BioAssay (EPA / NIEHS).

Molecules are shown by their SMILES. The source made the active and inactive calls. The calls were made as follows: active = hit-call score of the fitted dose curve at least 0.9, where 1 is the maximum; inactive = score below 0.9.

System in the first experiment: not listed separately
The experiment in a line: ATG_NFI_CIS: Attagene CIS-FACTORIAL HepG2 Assay for human Nuclear Factor I (NFI) (AID 2282989). The settings on record: HepG2 cis-regulatory reporter, NFI response element transcription; actives raise or lower the signal. The procedure, abridged:
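Multiplexed cis-reporter system in human HepG2 cells reports native TF activity as reporter mRNA induction 24 h post-dose. Fragments labelled with 6-FAM, HpaI-digested and resolved by capillary electrophoresis; activity fitted both directions versus DMSO.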
`O=C(O)c1cc(Cl)cc([N+](=O)[O-])c1Cl`: the compound was classed as inactive.

`CCCCCCCCCCOC(C)=O`: the outcome was inactive.

Regarding `Cc1ccc2c(c1)C(=O)c1ccccc1C2=O`, the compound was called inactive.

On to `CCC(C)OC(=O)c1ccc(O)cc1` (stereo not given), for which the result was inactive.

Regarding `CCN(CCO)c1cccc(C)c1`, the outcome was inactive.

Turning to `Nc1ccc(N=Nc2ccccc2)c(N)n1`, the result was inactive.

`CC(C)(C)c1ccc(OC(=O)c2ccccc2O)cc1`: the outcome was inactive.

Take `COC(=O)/C=C\C(=O)O`: the compound was classed as inactive.

`CC(=O)OCCC1CCCCC1`: the result was inactive.

For the compound `O=C(O)c1ccccc1Nc1cccc(C(F)(F)F)c1`, the outcome was inactive.

Turning to `O=C1OC(=O)c2cc(Oc3ccc4c(c3)C(=O)OC4=O)ccc21`, the call was inactive.

On to `O=C(Nc1cccc(C(F)(F)F)c1)c1cc(Br)cc(Br)c1O`, for which the AC50 was 100 µM (active).

Take `COc1cc(C)ccc1C(C)C`: the call was inactive.

Take `CCCCCCCCCCc1ccccc1`: the outcome was inactive.

For `FC(F)(F)C(=NOCC1OCCO1)c1ccc(Cl)cc1`, the outcome was inactive.

`O=C(Oc1ccccc1)c1ccc2ccccc2c1O`: the compound was classed as inactive.

Take `O=C1C=CC(=O)O1`: the outcome was inactive.

With `O=C1c2ccccc2C(=O)C1c1nc2ccccc2c(Br)c1O`, the compound was classed as inactive.

With `O=c1[nH]nc(-c2ccc([N+](=O)[O-])o2)o1`, the outcome was inactive.

On to `CC=CCO`, for which the call was inactive.

On to `CC(C)=CCC[C@H](C)CCO`, for which the compound was classed as inactive.

`Cc1cc(C)c(C(=O)O)c(C)c1`: the call was inactive.

Turning to `CCCCCCCC(C)=O`, the compound was called inactive.

Turning to `c1ccc(CCCc2ccncc2)cc1`, the call was inactive.

Turning to `CC=C1CC2C=CC1C2` (stereo not given), the compound was called inactive.

As to `Cc1cc(O)c(Cl)c(C)c1Cl`, the compound was called inactive.

In the case of `C=CC(=O)OCCC(=O)O`, the call was inactive.

For the compound `OC1CCCCCCCCCCC1`, the compound was called inactive.

With `CC(C)=CC1CC(C)CCO1` (stereo not given), the result was inactive.

For the compound `CCOCC(=O)O`, the compound was classed as inactive.

For `CC1(C)S[C@@H]2[C@H](NC(=O)COc3ccccc3)C(=O)N2[C@H]1C(=O)O`, the call was inactive.

As to `CC(=O)NS(=O)(=O)c1ccc(N)cc1`, the call was inactive.

With `CCCOCCOCCOCCO`, the result was inactive.

With `C=C1C2CCC(C2)C1(C)C` (stereo not given), the compound was classed as inactive.

As for `C=CC(C)(CCC=C(C)C)OC(=O)C(C)C` (stereo not given), the call was inactive.

As for `CCCCCCCCCCCCCOP(=O)(O)O`, the call was inactive.

On to `O=S(=O)(O)c1ccccc1C=Cc1ccc(-c2ccc(C=Cc3ccccc3S(=O)(=O)O)cc2)cc1`, for which the call was inactive.

Consider `Cc1cc(C)c(C)cc1C`, for which the compound was called inactive.

Regarding `CC(=O)C=CC1C(C)=CCC(C)C1(C)C` (stereo not given), the compound was classed as inactive.

Turning to `NCCCN1CCN(CCCN)CC1`, the outcome was inactive.

In the next experiment the target is Myc proto-oncogene protein (Homo sapiens) (UniProt P01106). Put plainly: ATG_Myc_CIS: Attagene CIS-FACTORIAL HepG2 Assay for human Myelocytomatosis (Myc) Proto-Oncogene Transcription Factor (AID 2282990). The settings on record: HepG2, Attagene cis-reporter transcription factor activity; actives raise or lower the signal. Summed up: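 Read-out: fluorescent reporter mRNA fragments resolved by capillary electrophoresis after RT-PCR. Human HepG2 liver cells carried transfected cis-element reporter units and were dosed for 24 h. Gain or loss of signal fitted relative to DMSO baseline.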
Myc proto-oncogene protein (Homo sapiens), sequence (P01106 whole entry, looked up, the tested form may be a part): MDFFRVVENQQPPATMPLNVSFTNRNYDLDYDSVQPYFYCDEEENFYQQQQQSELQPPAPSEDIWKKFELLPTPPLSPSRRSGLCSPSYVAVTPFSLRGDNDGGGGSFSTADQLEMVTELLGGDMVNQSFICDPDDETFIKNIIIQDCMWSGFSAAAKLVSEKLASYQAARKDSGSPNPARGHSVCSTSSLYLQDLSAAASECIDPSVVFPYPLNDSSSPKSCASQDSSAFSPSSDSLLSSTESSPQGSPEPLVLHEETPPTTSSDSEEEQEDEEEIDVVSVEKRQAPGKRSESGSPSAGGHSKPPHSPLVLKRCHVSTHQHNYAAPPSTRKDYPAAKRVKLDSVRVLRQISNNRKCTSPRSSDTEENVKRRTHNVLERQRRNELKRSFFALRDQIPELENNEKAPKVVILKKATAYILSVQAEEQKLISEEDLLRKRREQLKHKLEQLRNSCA
Consider `O=C(O)c1cc(Cl)cc([N+](=O)[O-])c1Cl`, for which the result was inactive.

Regarding `CCCCCCCCCCOC(C)=O`, the call was inactive.

As to `Cc1ccc2c(c1)C(=O)c1ccccc1C2=O`, the compound was called inactive.

Turning to `CCC(C)OC(=O)c1ccc(O)cc1` (stereo not given), the compound was classed as inactive.

Consider `CCN(CCO)c1cccc(C)c1`, for which the compound was classed as inactive.

Take `Nc1ccc(N=Nc2ccccc2)c(N)n1`: the result was inactive.

As for `CC(C)(C)c1ccc(OC(=O)c2ccccc2O)cc1`, the compound was classed as inactive.

With `COC(=O)/C=C\C(=O)O`, the result was inactive.

For `CC(=O)OCCC1CCCCC1`, the compound was classed as inactive.

Turning to `O=C(O)c1ccccc1Nc1cccc(C(F)(F)F)c1`, the compound was called inactive.

`O=C1OC(=O)c2cc(Oc3ccc4c(c3)C(=O)OC4=O)ccc21`: the compound was called inactive.

Turning to `O=C(Nc1cccc(C(F)(F)F)c1)c1cc(Br)cc(Br)c1O`, the AC50 is 166 µM (active).

`COc1cc(C)ccc1C(C)C`: the compound was classed as inactive.

For the compound `CCCCCCCCCCc1ccccc1`, the compound was classed as inactive.

For `FC(F)(F)C(=NOCC1OCCO1)c1ccc(Cl)cc1`, the outcome was inactive.

With `O=C(Oc1ccccc1)c1ccc2ccccc2c1O`, the compound was called inactive.

For `O=C1C=CC(=O)O1`, the outcome was inactive.

As to `O=C1c2ccccc2C(=O)C1c1nc2ccccc2c(Br)c1O`, the compound was classed as inactive.

For `O=c1[nH]nc(-c2ccc([N+](=O)[O-])o2)o1`, the result was inactive.

As for `CC=CCO`, the outcome was inactive.

For the compound `CC(C)=CCC[C@H](C)CCO`, the compound was classed as inactive.

For the compound `Cc1cc(C)c(C(=O)O)c(C)c1`, the result was inactive.

As for `CCCCCCCC(C)=O`, the call was inactive.

In the case of `c1ccc(CCCc2ccncc2)cc1`, the result was inactive.

In the case of `CC=C1CC2C=CC1C2` (stereo not given), the result was inactive.

Turning to `Cc1cc(O)c(Cl)c(C)c1Cl`, the outcome was inactive.

With `C=CC(=O)OCCC(=O)O`, the compound was classed as inactive.

Take `OC1CCCCCCCCCCC1`: the call was inactive.

Regarding `CC(C)=CC1CC(C)CCO1` (stereo not given), the result was inactive.

In the case of `CCOCC(=O)O`, the outcome was inactive.

As for `CC1(C)S[C@@H]2[C@H](NC(=O)COc3ccccc3)C(=O)N2[C@H]1C(=O)O`, the compound was classed as inactive.

On to `CC(=O)NS(=O)(=O)c1ccc(N)cc1`, for which the result was inactive.

Regarding `CCCOCCOCCOCCO`, the call was inactive.

Regarding `C=C1C2CCC(C2)C1(C)C` (stereo not given), the compound was classed as inactive.

Consider `C=CC(C)(CCC=C(C)C)OC(=O)C(C)C` (stereo not given), for which the compound was called inactive.

In the case of `CCCCCCCCCCCCCOP(=O)(O)O`, the compound was classed as inactive.

With `O=S(=O)(O)c1ccccc1C=Cc1ccc(-c2ccc(C=Cc3ccccc3S(=O)(=O)O)cc2)cc1`, the call was inactive.

`Cc1cc(C)c(C)cc1C`: the result was inactive.

As for `CC(=O)C=CC1C(C)=CCC(C)C1(C)C` (stereo not given), the compound was classed as inactive.

For `NCCCN1CCN(CCCN)CC1`, the compound was called inactive.

System in a further experiment: not listed separately
Put plainly: ATG_NF_kB_CIS: Attagene CIS-FACTORIAL HepG2 Assay for human Nuclear Factor Kappa B (NF-kB) (AID 2282991). The settings on record: HepG2 Attagene cis-factorial NF-kB reporter mRNA; actives raise or lower the signal. Summed up:
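Readout is reporter transcript level, gain or loss versus DMSO, measured 24 h post-dose via RT-PCR, fluorescent labelling and capillary electrophoresis. Human HepG2 liver cells carried transiently transfected CIS reporter constructs reflecting endogenous factors.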
`O=C(O)c1cc(Cl)cc([N+](=O)[O-])c1Cl`: the outcome was inactive.

For `CCCCCCCCCCOC(C)=O`, the compound was classed as inactive.

In the case of `Cc1ccc2c(c1)C(=O)c1ccccc1C2=O`, the concentration at half-maximal activity (AC50) was 6.48 µM (active).

On to `CCC(C)OC(=O)c1ccc(O)cc1` (stereo not given), for which the result was inactive.

On to `CCN(CCO)c1cccc(C)c1`, for which the compound was classed as inactive.

As to `Nc1ccc(N=Nc2ccccc2)c(N)n1`, the outcome was inactive.

Consider `CC(C)(C)c1ccc(OC(=O)c2ccccc2O)cc1`, for which the compound was called inactive.

On to `COC(=O)/C=C\C(=O)O`, for which the outcome was inactive.

For `CC(=O)OCCC1CCCCC1`, the call was inactive.

`O=C(O)c1ccccc1Nc1cccc(C(F)(F)F)c1`: the call was inactive.

As for `O=C1OC(=O)c2cc(Oc3ccc4c(c3)C(=O)OC4=O)ccc21`, the compound was classed as inactive.

For `O=C(Nc1cccc(C(F)(F)F)c1)c1cc(Br)cc(Br)c1O`, the half-maximal activity concentration (AC50) is 169 µM (active).

`COc1cc(C)ccc1C(C)C`: the compound was called inactive.

Turning to `CCCCCCCCCCc1ccccc1`, the compound was called inactive.

On to `FC(F)(F)C(=NOCC1OCCO1)c1ccc(Cl)cc1`, for which the compound was called inactive.

Consider `O=C(Oc1ccccc1)c1ccc2ccccc2c1O`, for which the AC50 was 100 µM (active).

Consider `O=C1C=CC(=O)O1`, for which the call was inactive.

`O=C1c2ccccc2C(=O)C1c1nc2ccccc2c(Br)c1O`: the AC50 was 28.4 µM (active).

As to `O=c1[nH]nc(-c2ccc([N+](=O)[O-])o2)o1`, the result was inactive.

For `CC=CCO`, the outcome was inactive.

In the case of `CC(C)=CCC[C@H](C)CCO`, the outcome was inactive.

Consider `Cc1cc(C)c(C(=O)O)c(C)c1`, for which the compound was called inactive.

`CCCCCCCC(C)=O`: the result was inactive.

`c1ccc(CCCc2ccncc2)cc1`: the call was inactive.

As for `CC=C1CC2C=CC1C2` (stereo not given), the AC50 was 100 µM (active).

As to `Cc1cc(O)c(Cl)c(C)c1Cl`, the compound was called inactive.

`C=CC(=O)OCCC(=O)O`: the call was inactive.

With `OC1CCCCCCCCCCC1`, the result was inactive.

`CC(C)=CC1CC(C)CCO1` (stereo not given): the compound was classed as inactive.

As to `CCOCC(=O)O`, the compound was called inactive.

As for `CC1(C)S[C@@H]2[C@H](NC(=O)COc3ccccc3)C(=O)N2[C@H]1C(=O)O`, the compound was called inactive.

For the compound `CC(=O)NS(=O)(=O)c1ccc(N)cc1`, the result was inactive.

For the compound `CCCOCCOCCOCCO`, the outcome was inactive.

As for `C=C1C2CCC(C2)C1(C)C` (stereo not given), the compound was called inactive.

Regarding `C=CC(C)(CCC=C(C)C)OC(=O)C(C)C` (stereo not given), the result was inactive.

On to `CCCCCCCCCCCCCOP(=O)(O)O`, for which the compound was called inactive.

As for `O=S(=O)(O)c1ccccc1C=Cc1ccc(-c2ccc(C=Cc3ccccc3S(=O)(=O)O)cc2)cc1`, the compound was classed as inactive.

On to `Cc1cc(C)c(C)cc1C`, for which the compound was classed as inactive.

Take `CC(=O)C=CC1C(C)=CCC(C)C1(C)C` (stereo not given): the compound was called inactive.

Turning to `NCCCN1CCN(CCCN)CC1`, the call was inactive.

As usually defined, the AC50 is the concentration at which the activity in the assay is half-maximal.
